Results: PubChem BioAssay (NCATS)
Values without a mark were called inactive. Calls come from the whole dose curve; as a rule, active = well fitted curve in the direction sought with a large enough effect; inconclusive = small, poorly fitted or top-dose-only effect, or another doubt; inactive = no such curve, though single readings can be large or run the other way. Numbered stars: 1 amine (or outer) side, 2 acyl side, 3 side chain; on linkers, the order of the positions; unused ones are H or OH. Square brackets hold non-standard residues; d marks the D form. Peptide text beside a SMILES is read from it. X1 = CCCCCCCCCC(=O)[C@H](C(=O)[*:2])[C@@H]1CNC(=O)[C@@H](N[*:1])CS1

Test: Inflammasome Signaling qHTS Counterscreen: IL-1-beta AlphaLISA counterscreen against the NCATS CANVASS Library (AID 1347381);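 note: cell-free check with purified IL-1β in medium and no THP-1 cells; 0% is about no effect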
Details: Purified IL-1beta AlphaLISA signal interference counterscreen; series mostly up to 57.5 µM; activity change, negative = inhibition: at the top concentration
Source text: Natural products and their derivatives continue to be wellsprings of nascent therapeutic potential. However, many laboratories have limited resources for biological evaluation, leaving their previously isolated or synthesized compounds largely or completely untested. To address this issue, the Canvass library of natural products was assembled (https://tripod.nih.gov/canvass), in collaboration with academic and industry researchers, for quantitative high-throughput screening (qHTS) across a diverse set of cell-based and biochemical assays. The pure (>85% purity by liquid chromatography/mass spectrometry [LC/MS]) Canvass library of 346 natural products were submitted by 45 academic laboratories and companies around the world. We collected pure natural products to circumvent deconvolution and structure elucidation due to time and resource limitations. The library was formatted into 1536-well plates and evaluated in 50 qHTS (in an 11-pnt concentration series) bioassays with broad scope of disease-relevant mechanisms. The resulting data set from 50 different assays was then systematically analyzed to identify overall trends and specific natural products with interesting biological activities. Reported herein are the results of each individual qHTS and their corresponding assay protocol. A qHTS assay, based on AlphaLISA technology, was developed to screen the NCATS CANVASS library to look for novel inflammasome inhibitors. The assay detects IL-1B using AlphaLISA anti-IL-1B acceptor and donor beads. Human THP-1 cells were incubated with Canvass compound for 1 hr, followed by stimulation with lipopolysaccharide and ATP to induce inflammasome activation. […] National Center for Advancing Translational Sciences (NCATS), Rockville, MD National Institute of Health (NIH), Bethesda, Maryland
IL-1-beta-counterscreen qHTS protocol: 1. Four microliter of cell culture media (low control, columns 3-4) with 4 pg purified IL-1-beta (high control; columns 1-2 and 5-48) were dispensed into a 1536-well, solid white, tissue culture-treated assay plates using the BioRapTR dispenser. 2. 23 nL of compounds (in DMSO solution) or vehicle control (DMSO) were pin transferred into the assay plates using the Kalypsis pin-tool equipped with a 1536 well pin heads. 3. 1.5 uL AlphaLISA reagent 1 (6 ug/mL anti-IL-1-beta AlphaLISA acceptor beads + 0.6 nM anti-IL-1-beta biotinylated antibody final concentrations) was added using the BioRapTR dispenser. 4. The assay plates were incubated at room temperature for 1 hour. 5. 1.5 uL of AlphaLISA reagent 2 (24 ug/ml AlphaLISA SA-Donor beads, final concentration) was then added to the assay plates followed by a 30 min in the dark incubation at room temperature. 6. The AlphaLISA signal was read by the EnVision plate reader (PerkinElmer) using a 680 nm excitation and 615 nm emission filters.

| SMILES | activity change, negative = inhibition |
| --- | --- |
| CC12C[C@]3(O)O[C@@H](O1)[C@]1(COC(=O)c4ccccc4)[C@@H]3CC21OC1OC(CO)C(O)C(O)C1O (stereo not given in full) | 4.87% |
| CC1=CC2=C[C@H](C)C[C@@]23OC(=C(C)C3=O)CC(C)(C)/C=C/C1=O | -8.26% |
| CC(=O)NC[C@@H]1O[C@H](CC/C=C(C)/C(C)=C/C=O)[C@H](C)C[C@H]1O | 3.78% |
| C=C1C(=O)O[C@H]2[C@H]1CC/C(CO)=C\CC[C@@]1(C)O[C@@H]21 | 4.47% |
| CC1(C)C=Cc2c(ccc3c2OC[C@@H](c2ccc(O)cc2O)C3)O1 | 0.472% |
| C/C1=C/[C@@H](C)[C@H](O)C/C=C/CC/C=C/C(=O)O[C@@H]1[C@H](C)C(=O)/C=C/CC1CC(=O)NC(=O)C1 | 5.22% |
| C/C1=C\CC(=O)/C=C/C=C\c2csc(n2)[C@@H](C)NC(=O)C[C@@](S)([C@@H](C)C(=O)O)CC1 | -8.36% |
| CS/C=C/C(N)=O | 3.14% |
| COC1C(O)C(OC(N)=O)C(Oc2ccc3c(O)c(NC(=O)c4ccc(O)c(CC=C(C)C)c4)c(=O)oc3c2C)OC1(C)C (stereo not given) | -0.289% |
| C[C@]12CC[C@]3(C1)[C@H](CC2=O)CC(OC(=O)c1ccccc1)[C@H]1[C@@](CO)(C(=O)O)CCC[C@@]13C (stereo not given in full) | -12.6% |
| CCCCCCCCC[C@@H]1C[C@@H]2CC[C@H]3[C@@H](C(=O)OCCCCN=C(N)N)[C@@H](C)N=C(N1)N23 | 12.7% [at 34.3 µM] |
| CC1C(=O)C23CCC1C[C@@]21O[C@H]2C(C)(C)C=CC(=O)[C@@]23COC1=O (stereo not given in full) | 2.68% |
| C[C@@H]1O[C@@H](O[C@@H]2[C@@H](O)[C@H](O[C@@H]3[C@@H](O)[C@@H](O)C(O[C@H]4[C@H](OC(=O)[C@]56CCC(C)(C)C[C@H]5C5=CCC7[C@@]8(C)C[C@H](O)[C@H](O[C@@H]9C[C@H](CO)[C@@H](O)[C@H](O)[C@H]9O)[C@@](C)(CO)C8[C@H](O)C[C@@]7(C)[C@]5(C)CC6)OC[C@H](O)[C@@H]4O)O[C@H]3C)OC[C@H]2O)[C@H](O)[C@H](O)[C@H]1O (stereo not given in full) | -6.1% [at 34.3 µM] |
| CC[C@@H]1C[C@@]2(CC)OC(=O)[C@@]3(CC)OC(=O)[C@@H]1[C@@H]23 | -1.08% |
| CN1CCc2cc3c(c4c2[C@H]1[C@@H](O)c1ccccc1-4)OCO3 | -13.7% |
| C/C=C/C(=O)[C@@H](C)C1=CC(=O)C2=C(O[C@@]34CC[C@H](O)C(C)(C)[C@@H]3CC[C@H](C)[C@@]4(C)C2)C1=O | -3.1% |
| C=C1C(=O)O[C@H]2C[C@H](C)[C@@H]3CC(=O)C(C)=C3[C@H](O)[C@H]12 | -0.25% |
| OCc1ccc2ocnc2c1 | 6.45% |
| CN1C(=O)[C@]23SS[C@@]1(C)C(=O)N2[C@H]1Nc2ccccc2[C@]1(c1c[nH]c2ccccc12)[C@@H]3O | -0.0675% |
| CC1=CC[C@@]2(C[C@@H]1O)[C@@H](C(=O)O)CC[C@H]2C(C)C | -6.8% |

| SMILES | activity change, negative = inhibition |
| --- | --- |
| O=c1cc(-c2ccc(O)cc2)oc2c([C@@H]3OC(CO)[C@H](O)[C@@H](O)[C@H]3O)c(O)cc(O)c12 (stereo not given in full) | -4.03% |
| C=CC(C)(C)C(=O)[C@@H](C)[C@@H]1CC[C@](C)(C=C)O1 | -0.923% |
| CC(=O)[C@@H]1[C@@H](O)C[C@H]2[C@]3(C)CC[C@H]4C(C)(C)CCC[C@]4(CO)[C@H]3C[C@H]3OC(=O)[C@@H]1[C@@]32C | -6.88% |
| CC1(C)CCC[C@]2(C)[C@@H]1CC[C@@]13C[C@@H](CC[C@H]12)C(C)(O)C3 (stereo not given in full) | 6.11% |
| C[C@H]1C[C@@H]([C@@H]2CC[C@]34O[C@H](CC[C@@]35C[C@H](C)C(=O)O5)CN24)OC1=O | 7.76% |
| C[C@@H]1C(=O)[C@]23CC[C@H]1C[C@]21O[C@H]2C(C)(C)C=CC(=O)[C@@]23COC1=O | -9.17% |
| COc1ccc(CCCc2cc(O)c(OC)c(O)c2)c(O)c1O | 1.48% |
| Cc1cc(O)cc2oc(C[C@H](C)O)cc(=O)c12 | -3.48% |
| O=C1C[C@@H](c2ccc(O)c(-c3c(O)cc(O)c4c3O[C@H](c3ccc(O)cc3)CC4=O)c2)Oc2cc(O)cc(O)c21 | -7.18% [at 34.3 µM] |
| C=C[C@@]1(C)CC[C@@H]([C@H](C)C(=O)/C=C/C(C)C)O1 | 6.96% |
| CCC1=C2CCCN3C(=O)O[C@H]([C@H]1OC(C)=O)[C@H]23 | 2.63% |
| COc1cc(/C=C/C(=O)O)ccc1O | 4.58% |
| O=C(OC1Cc2c(O)cc(O)cc2OC1c1cc(O)c(O)c(O)c1)c1cc(O)c(O)c(O)c1 (stereo not given) | -12.7% |
| O=c1cc(-c2ccc(O)c(O[C@@H]3O[C@H](CO)[C@@H](O)[C@H](O)[C@H]3O)c2)oc2cc(O[C@@H]3O[C@H](CO)[C@@H](O)[C@H](O)[C@H]3O)cc(O)c12 | -2.1% |
| CO[C@@H]1[C@H](O)[C@@H](C)O[C@@H](OC[C@@H]2C(C)OC(=O)/C=C/[C@H](C)C(O[C@@H]3O[C@H](C)CC4(OC(=O)O[C@@H]4C)C3O)[C@@H](C)CC(C)C(=O)CC[C@H]3OC23)[C@@H]1OC (stereo not given in full) | -5.5% |
| CCCCCCCCCCCCCCCC(=O)OC/C=C(\C)CCCC(C)CC(C)C(C)C (stereo not given) | -4.84% |
| C=C1[C@H]2CC[C@@]3(C=CC(=O)[C@@](C)(CCC(=O)Nc4c(O)ccc(C(=O)O)c4O)C3C2)[C@H]1O (stereo not given in full) | 2.53% |
| CCCCCCCCCC(=O)[C@@H]1C(=O)N[C@@H](CC(C)C)C(=O)N[C@H](C)C(=O)N2CCC[C@H]2C(=O)N[C@@H](C(C)C)C(=O)N[C@H]2CS[C@H]1CNC2=O (cyclo(L[dA]PV[X1])) | 4.79% |
| COc1ccc(/C=C2\COc3cc(O)ccc3C2=O)cc1 | -4.38% |
| C[C@@H]1O[C@@H](Oc2c(-c3ccc(O)cc3)oc3cc(O)cc(O)c3c2=O)[C@H](O)[C@H](O)[C@H]1O | 7.63% |
